# Measured values published in publication PMC7862700, “An all-to-all approach to the identification of sequence-specific readers for epigenetic DNA modifications on cytosine”.
# Legend:
# Experiment in all cases: DAPPL (digital affinity profiling via proximity ligation, sequencing); 10 mM Tris-HCl pH 7.5, 50 mM NaCl, 1 mM DTT, 4% glycerol, room temperature, 30 min; GST-TFs on glutathione beads, 16-mer random dsDNA library, 0.1% formaldehyde crosslink after washing; high values mean tight binding
# [1] = target: T1, FLI1 (Homo sapiens, UniProt Q01543 1-452); conditions: protein: recombinant; tags: N-terminal GST; dsDNA, one strand shown
# T1 sequence: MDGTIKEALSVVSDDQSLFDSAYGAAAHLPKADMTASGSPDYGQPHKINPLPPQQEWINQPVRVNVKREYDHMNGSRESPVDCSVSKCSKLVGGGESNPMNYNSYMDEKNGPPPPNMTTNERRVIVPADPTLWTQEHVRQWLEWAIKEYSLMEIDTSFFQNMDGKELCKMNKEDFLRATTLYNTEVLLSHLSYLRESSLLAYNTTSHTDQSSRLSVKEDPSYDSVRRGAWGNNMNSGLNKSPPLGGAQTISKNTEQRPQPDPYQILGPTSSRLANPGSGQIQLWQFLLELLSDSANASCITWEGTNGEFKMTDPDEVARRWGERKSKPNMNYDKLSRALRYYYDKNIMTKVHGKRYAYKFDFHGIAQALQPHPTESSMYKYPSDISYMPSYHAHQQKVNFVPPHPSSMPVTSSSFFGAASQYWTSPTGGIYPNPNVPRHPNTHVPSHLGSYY
# Method in brief: (§1)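 Binding signal is defined as a hexamer's read frequency for one factor over its frequency for the tag-only sample. To obtain reads, GST-fused human transcription factors were expressed in yeast, captured on glutathione beads, barcoded with DNA and pooled with that sample. Pools met 200 nmole of a 16-mer random double-stranded DNA library in Tris/NaCl/DTT/glycerol buffer for 30 min at room temperature before washing, 0.1% formaldehyde crosslinking, proximity ligation (BsaI/T4 ligase, 1 h, 37 °C), PCR and Illumina NextSeq500 sequencing.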
# [2] = target: T2, ELK1 (Homo sapiens, UniProt P19419 1-428); conditions: protein: recombinant; tags: N-terminal GST; dsDNA, one strand shown
# T2 sequence: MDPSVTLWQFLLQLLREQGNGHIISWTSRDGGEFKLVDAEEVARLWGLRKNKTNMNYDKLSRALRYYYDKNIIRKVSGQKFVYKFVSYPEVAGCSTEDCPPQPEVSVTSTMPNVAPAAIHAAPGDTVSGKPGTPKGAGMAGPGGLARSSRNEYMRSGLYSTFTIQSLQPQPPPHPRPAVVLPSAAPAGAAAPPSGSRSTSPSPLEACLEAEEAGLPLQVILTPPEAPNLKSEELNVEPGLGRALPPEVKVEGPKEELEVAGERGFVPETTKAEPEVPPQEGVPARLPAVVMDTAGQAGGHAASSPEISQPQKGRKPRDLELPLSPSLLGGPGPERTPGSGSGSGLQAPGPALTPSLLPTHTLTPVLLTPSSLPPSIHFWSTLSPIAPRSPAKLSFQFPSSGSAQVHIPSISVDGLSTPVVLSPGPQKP
# Method in brief: as §1
# [3] = target: T3, GABPA (Homo sapiens, UniProt Q06546 1-454); conditions: protein: recombinant; tags: N-terminal GST; dsDNA, one strand shown
# T3 sequence: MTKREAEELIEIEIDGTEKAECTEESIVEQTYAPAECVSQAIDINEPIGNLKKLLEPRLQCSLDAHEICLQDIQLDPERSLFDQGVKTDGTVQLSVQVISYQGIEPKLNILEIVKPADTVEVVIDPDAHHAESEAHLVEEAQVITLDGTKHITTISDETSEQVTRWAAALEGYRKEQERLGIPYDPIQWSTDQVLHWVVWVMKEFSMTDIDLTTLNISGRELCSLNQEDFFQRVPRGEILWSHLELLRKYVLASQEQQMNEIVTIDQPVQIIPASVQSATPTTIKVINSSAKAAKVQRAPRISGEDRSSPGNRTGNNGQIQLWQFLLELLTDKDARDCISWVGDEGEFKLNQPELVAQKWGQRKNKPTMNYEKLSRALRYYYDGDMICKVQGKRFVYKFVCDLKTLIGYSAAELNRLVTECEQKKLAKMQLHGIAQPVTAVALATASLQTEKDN
# Method in brief: as §1
# [4] = target: T4, ERG (Homo sapiens, UniProt P11308 1-479); conditions: protein: recombinant; tags: N-terminal GST; dsDNA, one strand shown
# T4 sequence: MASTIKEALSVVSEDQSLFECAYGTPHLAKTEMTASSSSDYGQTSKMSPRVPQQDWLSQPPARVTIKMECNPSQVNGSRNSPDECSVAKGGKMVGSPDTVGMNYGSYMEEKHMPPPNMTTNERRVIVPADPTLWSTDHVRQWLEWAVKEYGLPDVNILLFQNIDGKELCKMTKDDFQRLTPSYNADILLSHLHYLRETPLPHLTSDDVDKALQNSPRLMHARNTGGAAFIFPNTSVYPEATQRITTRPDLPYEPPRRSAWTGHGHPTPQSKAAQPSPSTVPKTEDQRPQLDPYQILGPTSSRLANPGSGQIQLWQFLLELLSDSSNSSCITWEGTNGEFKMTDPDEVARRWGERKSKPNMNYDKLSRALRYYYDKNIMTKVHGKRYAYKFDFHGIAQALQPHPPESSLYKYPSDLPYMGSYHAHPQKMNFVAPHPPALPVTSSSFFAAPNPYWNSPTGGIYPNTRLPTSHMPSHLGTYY
# Method in brief: as §1
# [5] = target: ELF1 (Homo sapiens, UniProt P32519 1-619); conditions: protein: recombinant; tags: N-terminal GST; dsDNA, one strand shown
# Method in brief: as §1
# [6] = target: T5, EHF (Homo sapiens, UniProt Q9NZC4 1-300); conditions: protein: recombinant; tags: N-terminal GST; dsDNA, one strand shown
# T5 sequence: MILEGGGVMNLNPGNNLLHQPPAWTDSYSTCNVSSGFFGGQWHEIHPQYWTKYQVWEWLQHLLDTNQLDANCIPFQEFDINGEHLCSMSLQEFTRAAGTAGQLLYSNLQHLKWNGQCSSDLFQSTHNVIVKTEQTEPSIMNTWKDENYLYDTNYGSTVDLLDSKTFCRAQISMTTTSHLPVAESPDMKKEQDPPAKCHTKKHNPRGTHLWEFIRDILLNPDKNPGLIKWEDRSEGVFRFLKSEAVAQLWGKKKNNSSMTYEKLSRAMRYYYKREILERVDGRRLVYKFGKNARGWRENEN
# Method in brief: as §1
# [7] = target: SPI1 (Homo sapiens, UniProt P17947 1-270); conditions: protein: recombinant; tags: N-terminal GST; dsDNA, one strand shown
# Method in brief: as §1
# [8] = target: SPIB (Homo sapiens, UniProt Q01892 1-262); conditions: protein: recombinant; tags: N-terminal GST; dsDNA, one strand shown
# Method in brief: as §1
# [9] = target: T6, ELK3 (Homo sapiens, UniProt P41970 1-407); conditions: protein: recombinant; tags: N-terminal GST; dsDNA, one strand shown
# T6 sequence: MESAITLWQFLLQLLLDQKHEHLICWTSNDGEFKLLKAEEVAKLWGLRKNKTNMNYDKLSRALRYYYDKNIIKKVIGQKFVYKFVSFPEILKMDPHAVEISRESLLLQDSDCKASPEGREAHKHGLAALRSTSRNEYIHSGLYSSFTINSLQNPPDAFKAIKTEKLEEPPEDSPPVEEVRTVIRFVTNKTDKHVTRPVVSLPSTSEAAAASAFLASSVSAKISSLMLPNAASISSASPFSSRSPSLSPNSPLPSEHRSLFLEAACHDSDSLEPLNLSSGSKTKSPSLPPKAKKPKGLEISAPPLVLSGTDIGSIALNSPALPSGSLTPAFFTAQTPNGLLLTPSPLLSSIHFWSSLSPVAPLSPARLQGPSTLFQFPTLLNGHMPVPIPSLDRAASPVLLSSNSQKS
# Method in brief: as §1
# [10] = target: T7, FEV (Homo sapiens, UniProt Q99581 1-238); conditions: protein: recombinant; tags: N-terminal GST; dsDNA, one strand shown
# T7 sequence: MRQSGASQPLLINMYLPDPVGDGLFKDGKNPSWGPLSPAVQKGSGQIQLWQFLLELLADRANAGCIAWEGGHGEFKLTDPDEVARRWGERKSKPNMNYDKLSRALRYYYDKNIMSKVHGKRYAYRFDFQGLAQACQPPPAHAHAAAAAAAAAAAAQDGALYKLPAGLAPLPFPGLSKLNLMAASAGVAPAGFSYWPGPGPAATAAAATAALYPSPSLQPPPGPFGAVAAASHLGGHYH
# Method in brief: as §1
# [11] = target: ETV5 (Homo sapiens, UniProt P41161 1-510); conditions: protein: recombinant; tags: N-terminal GST; dsDNA, one strand shown
# Method in brief: as §1
# [12] = target: HSF1 (Homo sapiens, UniProt Q00613 1-529); conditions: protein: recombinant; tags: N-terminal GST; chain copies: 3; dsDNA, one strand shown
# Method in brief: as §1
# [13] = target: T8, SPIC (Homo sapiens, UniProt Q8N5J4 1-248); conditions: protein: recombinant; tags: N-terminal GST; dsDNA, one strand shown
# T8 sequence: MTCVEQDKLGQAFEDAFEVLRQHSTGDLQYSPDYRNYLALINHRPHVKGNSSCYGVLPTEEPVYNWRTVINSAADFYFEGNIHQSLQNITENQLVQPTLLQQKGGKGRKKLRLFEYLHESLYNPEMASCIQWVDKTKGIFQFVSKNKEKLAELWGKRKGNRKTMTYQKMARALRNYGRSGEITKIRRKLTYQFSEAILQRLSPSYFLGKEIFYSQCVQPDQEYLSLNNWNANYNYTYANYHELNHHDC
# Method in brief: as §1
# [14] = target: ELF4 (Homo sapiens, UniProt Q99607 1-663); conditions: protein: recombinant; tags: N-terminal GST; dsDNA, one strand shown
# Method in brief: as §1
# [15] = target: T9, ELK4 (Homo sapiens, UniProt P28324-2 1-405); conditions: protein: recombinant; tags: N-terminal GST; dsDNA, one strand shown
# T9 sequence: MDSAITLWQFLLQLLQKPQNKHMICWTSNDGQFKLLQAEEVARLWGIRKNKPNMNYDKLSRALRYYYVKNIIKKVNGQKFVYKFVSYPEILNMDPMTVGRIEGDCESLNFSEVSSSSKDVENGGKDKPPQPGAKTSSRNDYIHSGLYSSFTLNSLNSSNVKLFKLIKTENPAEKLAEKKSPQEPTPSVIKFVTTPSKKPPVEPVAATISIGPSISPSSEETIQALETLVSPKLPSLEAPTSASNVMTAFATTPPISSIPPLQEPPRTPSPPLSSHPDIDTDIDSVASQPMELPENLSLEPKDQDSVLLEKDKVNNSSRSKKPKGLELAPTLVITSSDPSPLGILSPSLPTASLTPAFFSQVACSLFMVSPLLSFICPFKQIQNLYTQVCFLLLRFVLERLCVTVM
# Method in brief: as §1
# [16] = target: T10, ETV2 (Homo sapiens, UniProt O00321 1-342); conditions: protein: recombinant; tags: N-terminal GST; dsDNA, one strand shown
# T10 sequence: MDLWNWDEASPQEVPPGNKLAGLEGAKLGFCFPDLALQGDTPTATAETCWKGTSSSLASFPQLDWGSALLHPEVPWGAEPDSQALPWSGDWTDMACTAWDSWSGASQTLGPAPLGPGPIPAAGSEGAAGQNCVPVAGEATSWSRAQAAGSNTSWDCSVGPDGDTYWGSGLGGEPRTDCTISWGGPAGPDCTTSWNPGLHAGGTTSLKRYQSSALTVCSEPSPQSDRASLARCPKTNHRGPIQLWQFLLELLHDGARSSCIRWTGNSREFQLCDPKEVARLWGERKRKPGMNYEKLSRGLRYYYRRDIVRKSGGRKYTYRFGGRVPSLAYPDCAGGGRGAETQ
# Method in brief: as §1
# [17] = target: T11, ELF3 (Homo sapiens, UniProt P78545 1-371); conditions: protein: recombinant; tags: N-terminal GST; dsDNA, one strand shown
# T11 sequence: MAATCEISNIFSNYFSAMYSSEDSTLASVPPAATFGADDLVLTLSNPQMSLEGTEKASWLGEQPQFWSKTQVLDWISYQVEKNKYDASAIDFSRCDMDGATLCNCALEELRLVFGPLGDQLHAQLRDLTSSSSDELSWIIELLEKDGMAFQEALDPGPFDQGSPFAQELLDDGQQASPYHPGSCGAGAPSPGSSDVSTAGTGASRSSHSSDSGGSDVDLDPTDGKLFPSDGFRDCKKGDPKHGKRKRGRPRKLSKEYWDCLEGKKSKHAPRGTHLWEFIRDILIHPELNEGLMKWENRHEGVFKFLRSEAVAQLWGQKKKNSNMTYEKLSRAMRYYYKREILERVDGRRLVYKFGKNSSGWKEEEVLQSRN
# Method in brief: as §1
# [18] = target: CRX (Homo sapiens, UniProt O43186 1-299); conditions: protein: recombinant; tags: N-terminal GST; dsDNA, one strand shown
# Method in brief: as §1
# [19] = target: ETV1 (Homo sapiens, UniProt P50549 1-477); conditions: protein: recombinant; tags: N-terminal GST; dsDNA, one strand shown
# Method in brief: as §1
# Chain of ETV1 (P50549 whole entry): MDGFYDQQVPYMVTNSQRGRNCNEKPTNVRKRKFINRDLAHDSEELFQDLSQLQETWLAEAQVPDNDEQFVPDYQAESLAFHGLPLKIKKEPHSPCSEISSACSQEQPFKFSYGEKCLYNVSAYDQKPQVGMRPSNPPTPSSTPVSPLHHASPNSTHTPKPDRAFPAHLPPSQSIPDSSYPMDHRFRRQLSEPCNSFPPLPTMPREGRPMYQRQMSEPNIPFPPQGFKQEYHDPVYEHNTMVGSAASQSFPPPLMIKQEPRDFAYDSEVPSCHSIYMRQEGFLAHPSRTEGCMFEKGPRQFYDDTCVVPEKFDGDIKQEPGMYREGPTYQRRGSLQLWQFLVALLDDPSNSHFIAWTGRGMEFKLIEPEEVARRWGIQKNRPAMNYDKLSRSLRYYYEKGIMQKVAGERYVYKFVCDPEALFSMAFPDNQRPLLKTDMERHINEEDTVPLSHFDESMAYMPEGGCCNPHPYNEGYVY
# Chain of ETV5 (P41161 whole entry): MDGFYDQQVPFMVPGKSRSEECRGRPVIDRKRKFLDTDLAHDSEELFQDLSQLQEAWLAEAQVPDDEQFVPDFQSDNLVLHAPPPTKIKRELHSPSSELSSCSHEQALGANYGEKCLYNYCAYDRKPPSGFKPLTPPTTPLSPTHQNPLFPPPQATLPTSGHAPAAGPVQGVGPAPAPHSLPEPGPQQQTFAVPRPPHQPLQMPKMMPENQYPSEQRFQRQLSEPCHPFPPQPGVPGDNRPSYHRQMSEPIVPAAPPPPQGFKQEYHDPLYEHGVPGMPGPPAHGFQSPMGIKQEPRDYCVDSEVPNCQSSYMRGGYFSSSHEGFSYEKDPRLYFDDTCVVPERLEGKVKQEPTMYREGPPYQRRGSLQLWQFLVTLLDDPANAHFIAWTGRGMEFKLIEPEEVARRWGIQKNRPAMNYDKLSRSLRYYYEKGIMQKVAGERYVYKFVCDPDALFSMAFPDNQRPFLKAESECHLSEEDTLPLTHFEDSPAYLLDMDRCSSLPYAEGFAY
# Chain of HSF1 (Q00613 whole entry): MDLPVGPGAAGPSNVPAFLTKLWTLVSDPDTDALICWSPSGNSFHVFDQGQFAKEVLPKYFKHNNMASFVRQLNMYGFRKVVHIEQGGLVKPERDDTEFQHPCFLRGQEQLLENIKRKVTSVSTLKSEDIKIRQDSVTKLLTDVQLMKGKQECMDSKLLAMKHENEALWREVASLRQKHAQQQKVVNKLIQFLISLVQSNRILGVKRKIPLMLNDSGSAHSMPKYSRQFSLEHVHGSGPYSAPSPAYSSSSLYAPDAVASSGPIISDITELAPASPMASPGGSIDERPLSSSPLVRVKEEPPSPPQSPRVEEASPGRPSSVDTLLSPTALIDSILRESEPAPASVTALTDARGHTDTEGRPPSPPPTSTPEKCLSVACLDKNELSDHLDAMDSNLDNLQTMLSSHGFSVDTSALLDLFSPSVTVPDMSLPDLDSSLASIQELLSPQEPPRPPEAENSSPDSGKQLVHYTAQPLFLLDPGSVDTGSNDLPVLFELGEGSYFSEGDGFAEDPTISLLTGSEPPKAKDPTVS
# Chain of SPIB (Q01892 whole entry): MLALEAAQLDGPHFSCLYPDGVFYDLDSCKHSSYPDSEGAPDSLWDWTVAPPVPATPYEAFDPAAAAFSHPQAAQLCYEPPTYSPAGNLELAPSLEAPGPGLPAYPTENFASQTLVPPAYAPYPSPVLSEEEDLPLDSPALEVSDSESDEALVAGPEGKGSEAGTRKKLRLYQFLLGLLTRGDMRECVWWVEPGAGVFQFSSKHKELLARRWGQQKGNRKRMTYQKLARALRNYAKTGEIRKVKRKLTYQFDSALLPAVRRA
# Chain of ELF4 (Q99607 whole entry): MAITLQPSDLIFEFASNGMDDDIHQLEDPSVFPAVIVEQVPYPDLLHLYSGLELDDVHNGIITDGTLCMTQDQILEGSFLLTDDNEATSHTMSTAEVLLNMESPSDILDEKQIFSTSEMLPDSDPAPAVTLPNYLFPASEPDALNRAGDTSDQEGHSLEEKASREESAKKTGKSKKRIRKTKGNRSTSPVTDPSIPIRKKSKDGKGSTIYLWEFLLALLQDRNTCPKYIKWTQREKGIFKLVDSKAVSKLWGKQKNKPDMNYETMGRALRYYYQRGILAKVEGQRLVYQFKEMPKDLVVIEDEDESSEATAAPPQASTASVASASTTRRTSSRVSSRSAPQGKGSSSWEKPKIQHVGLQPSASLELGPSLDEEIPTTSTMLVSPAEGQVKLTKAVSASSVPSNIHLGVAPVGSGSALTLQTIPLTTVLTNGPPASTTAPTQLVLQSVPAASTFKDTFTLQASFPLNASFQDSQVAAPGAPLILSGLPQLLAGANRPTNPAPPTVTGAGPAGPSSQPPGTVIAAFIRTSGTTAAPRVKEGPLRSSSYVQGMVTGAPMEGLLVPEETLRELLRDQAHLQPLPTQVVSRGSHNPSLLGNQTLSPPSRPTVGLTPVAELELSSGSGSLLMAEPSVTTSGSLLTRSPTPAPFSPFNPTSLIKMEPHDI
# Chain of CRX (O43186 whole entry): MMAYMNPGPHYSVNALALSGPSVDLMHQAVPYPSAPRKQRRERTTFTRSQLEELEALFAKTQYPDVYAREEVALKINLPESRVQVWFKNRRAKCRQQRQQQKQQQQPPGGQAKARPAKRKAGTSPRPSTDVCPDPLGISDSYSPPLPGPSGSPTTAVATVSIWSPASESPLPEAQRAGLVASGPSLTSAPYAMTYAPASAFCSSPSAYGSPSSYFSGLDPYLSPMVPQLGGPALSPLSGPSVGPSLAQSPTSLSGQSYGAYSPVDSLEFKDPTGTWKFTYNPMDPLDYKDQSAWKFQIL
# Chain of ELF1 (P32519 whole entry): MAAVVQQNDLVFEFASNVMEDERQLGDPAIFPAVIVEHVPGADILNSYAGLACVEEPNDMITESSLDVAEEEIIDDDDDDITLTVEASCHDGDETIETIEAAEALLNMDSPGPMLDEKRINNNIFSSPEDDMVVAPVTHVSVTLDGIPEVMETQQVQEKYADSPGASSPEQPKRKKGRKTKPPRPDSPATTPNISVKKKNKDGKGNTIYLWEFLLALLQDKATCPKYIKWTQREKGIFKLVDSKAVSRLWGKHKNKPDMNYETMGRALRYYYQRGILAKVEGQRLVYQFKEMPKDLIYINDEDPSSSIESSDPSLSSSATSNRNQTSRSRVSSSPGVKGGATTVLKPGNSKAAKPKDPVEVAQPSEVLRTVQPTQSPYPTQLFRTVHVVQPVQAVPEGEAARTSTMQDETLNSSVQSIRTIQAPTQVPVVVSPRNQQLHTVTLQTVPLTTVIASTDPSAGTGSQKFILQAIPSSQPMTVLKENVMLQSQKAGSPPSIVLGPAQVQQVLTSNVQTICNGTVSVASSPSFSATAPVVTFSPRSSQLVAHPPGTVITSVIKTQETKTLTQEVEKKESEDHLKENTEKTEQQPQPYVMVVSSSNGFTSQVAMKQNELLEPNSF
sequence,measurement,setting,value
AAAACA,binding signal,[1],"1.35 fold enrichment (6-mer frequency, TF over GST control)"
same,binding signal,[2],"1.22 fold enrichment (6-mer frequency, TF over GST control)"
same,binding signal,[3],"1.35 fold enrichment (6-mer frequency, TF over GST control)"
same,binding signal,[4],"1.34 fold enrichment (6-mer frequency, TF over GST control)"
same,binding signal,[5],"1.31 fold enrichment (6-mer frequency, TF over GST control)"
same,binding signal,[6],"1.31 fold enrichment (6-mer frequency, TF over GST control)"
same,binding signal,[7],"1.36 fold enrichment (6-mer frequency, TF over GST control)"
same,binding signal,[8],"1.24 fold enrichment (6-mer frequency, TF over GST control)"
same,binding signal,[9],"1.28 fold enrichment (6-mer frequency, TF over GST control)"
same,binding signal,[10],"1.34 fold enrichment (6-mer frequency, TF over GST control)"
same,binding signal,[11],"1.31 fold enrichment (6-mer frequency, TF over GST control)"
same,binding signal,[12],"1.25 fold enrichment (6-mer frequency, TF over GST control)"
same,binding signal,[13],"1.42 fold enrichment (6-mer frequency, TF over GST control)"
same,binding signal,[14],"1.39 fold enrichment (6-mer frequency, TF over GST control)"
same,binding signal,[15],"1.22 fold enrichment (6-mer frequency, TF over GST control)"
same,binding signal,[16],"1.34 fold enrichment (6-mer frequency, TF over GST control)"
same,binding signal,[17],"1.38 fold enrichment (6-mer frequency, TF over GST control)"
same,binding signal,[18],"1.13 fold enrichment (6-mer frequency, TF over GST control)"
same,binding signal,[19],"1.37 fold enrichment (6-mer frequency, TF over GST control)"
